Growth data for 13 compounds are collected here from PubChem BioAssay (NCI).

Experiment in all cases: NCI-60 one-dose screen, 48 h (100 = growth as untreated, 0 = no growth, -100 = all killed)
Common to all, as to conditions: 10 µM

Assay [1] deals with HCT-15 colon.
Assay [2] concerns HT29 colon.
Assay [3] has as its system SNB-75 CNS.
Assay [4] concerns SNB-19 CNS.
Assay [5] relates to U251 CNS.
The test system of assay [6] is PC-3 prostate.
The test system of assay [7] is SK-MEL-5 melanoma.
The test system of assay [8] is UACC-62 melanoma.
The test system of assay [9] is LOX IMVI melanoma.
Assay [10] relates to SK-MEL-28 melanoma.

About 83,000 compounds went through this panel and 20% of them were active in at least one assay; those are over-represented in the sample as a whole.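 Testing used 96-well plates and a 48-hour single-concentration exposure. Example: -40 means 40% of the starting cells died.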 Unmarked numbers belong to inactive results. Activity calls are given as the source filed them. How the source made its calls: active means growth percent below 10; inactive means the rest.

With `O=C(OCc1ncc(-c2ccc(C(F)(F)F)cc2)c(NC2CCCCCC2)n1)c1c(F)c(F)c(F)c(F)c1F`, the growth is 89.3% in assay [1]; 43.1% in assay [2]; 76.1% in assay [3]; 73.8% in [4]; 46.8% in assay [5]; 28.6% in [6]. Also, the growth was 36.4% in assay [7], 36.6% in assay [8], 57.5% in assay [9] and 47.4% in assay [10].
With `O=[N+]([O-])c1ccc(-c2nc(Cl)c3c(n2)CCCC3)o1`, the growth in assay [1] was 15.9%; in assay [2], 53.5%; in assay [3] it was 69.9%; in assay [4], 91.1%; in [5], 78.6%; in [6], 89.4%. Besides, the growth is 47.3% in assay [7], 86.9% in assay [8], 21.8% in [9] and 98.4% in assay [10].
Take `COc1cc(/C=C/C(=O)c2cc(-c3ccc(C(F)(F)F)cc3)ccc2O)cc(OC)c1OC`: the growth in assay [1] was 60%; in [2], 60.5%; in assay [3], 78.6%; in assay [4], 75.4%; in assay [5], 69%; in assay [6], 44.4%. Further, the growth in [7] was 47.2%; in [8] it was 53.5%; in [9] it was 19.2%; in [10], 92.2%.
`CNC(=O)c1cc(Oc2ccc(NC(=O)Nc3ccc(Cl)c(C(C)(C)C)c3)c(F)c2)ccn1`: the growth in assay [1] was 38.9%; in assay [2] it was 25.9%; in assay [3] it was 104%; in assay [4], 60%; in assay [5] it was 52%; in assay [6] it was 37.7%. The growth in assay [7] is -23.2% (active); in [8] it was 16%; in assay [9], 16.6%; in [10] it was 34.8%.
As to `Oc1ccccc1-c1nnc(Cn2c(Cc3cccc4ccccc34)nc3ccccc32)o1`, the growth in assay [1] is 94%; in assay [2], 102%; in assay [3], 88.8%; in [4] it was 87.1%; in [5], 99.2%; in [6], 89.5%. The growth was 96.3% in assay [7], 88.7% in [8], 89.3% in [9] and 103% in assay [10].
Turning to `COc1ccc(-c2nc(NC(=O)CS(=O)(=O)c3ccc(F)cc3)sc2C)cc1`, the growth in [1] was 18.7%; in assay [2], 4.71% (active); in assay [3], 79.6%; in assay [4] it was 86.8%; in [5], 47.8%; in assay [6], 44.1%. Moreover, the growth in [7] was 35.9%; in [8], 74.9%; in [9], 51.6%; in assay [10], 88.5%.
In the case of `CCCCn1c(=O)[nH]c(N)c(C(c2ccc(Cl)cc2)c2c(N)[nH]c(=O)n(CCCC)c2=O)c1=O`, the growth was 76.9% in assay [1]; 24.6% in assay [2]; 57.1% in assay [3]; 47.9% in [4]; 35.8% in [5]; 32% in [6]. Besides, the growth in assay [7] is -11.3% (active); in assay [8] it was 41.3%; in assay [9] it was 41.2%; in assay [10], 44.7%.
Consider `O=C(Nc1cccc(F)c1)Nc1cccc(Cl)c1`, for which the growth was 82.9% in assay [1]; 90.9% in [2]; 89.1% in [3]; 99.9% in assay [4]; 90.5% in assay [5]; 65.5% in assay [6]. Also, the growth in [7] is 91.5%; in assay [8] it was 77.1%; in [9], 106%; in assay [10], 98.9%.
As to `N#C/C(=C\N1C(=O)/C(=C/c2cccc([N+](=O)[O-])c2)SC1=S)c1nc2ccccc2s1`, the growth is 95% in [1]; 90.6% in assay [2]; 82.5% in assay [3]; 88.8% in assay [4]; 69% in [5]; 83.5% in [6]. For the same compound, the growth in assay [7] is 64.6%; in [8] it was 63.3%; in assay [9], 79.8%; in [10] it was 92.4%.
In the case of `Cc1ccc(NS(=O)(=O)c2ccccc2)c(NS(=O)(=O)c2ccccc2)c1`, the growth was 104% in assay [1]; 102% in [2]; 90.5% in [3]; 95.2% in assay [4]; 98.6% in assay [5]; 94.6% in assay [6]. Besides, the growth in [7] is 104%; in [8] it was 87.9%; in [9] it was 94.5%; in assay [10], 116%.
For `COc1ccc2nc(-c3ccccc3)cc(C(C)=O)c2c1`, the growth in [1] was 94.9%; in assay [2], 93.6%; in assay [3], 79.7%; in [4], 101%; in assay [5] it was 99.1%; in assay [6], 84.4%. For the same compound, the growth was 98.5% in [7], 91.1% in [8], 92.2% in assay [9] and 108% in assay [10].
Take `Nc1ccn([C@@H]2O[C@H](COP(=O)(O)O[C@@H]3C[C@H](n4cc(F)c(=O)[nH]c4=O)O[C@@H]3COP(=O)(O)O[C@@H]3C[C@H](n4cc(F)c(=O)[nH]c4=O)O[C@@H]3COP(=O)(O)O[C@@H]3C[C@H](n4cc(F)c(=O)[nH]c4=O)O[C@@H]3COP(=O)(O)O[C@@H]3C[C@H](n4cc(F)c(=O)[nH]c4=O)O[C@@H]3COP(=O)(O)O[C@@H]3C[C@H](n4cc(F)c(=O)[nH]c4=O)O[C@@H]3COP(=O)(O)O[C@@H]3C[C@H](n4cc(F)c(=O)[nH]c4=O)O[C@@H]3COP(=O)(O)O[C@@H]3C[C@H](n4cc(F)c(=O)[nH]c4=O)O[C@@H]3COP(=O)(O)O[C@@H]3C[C@H](n4cc(F)c(=O)[nH]c4=O)O[C@@H]3COP(=O)(O)O[C@@H]3C[C@H](n4cc(F)c(=O)[nH]c4=O)O[C@@H]3COP(=O)(O)O[C@@H]3C[C@H](n4cc(F)c(=O)[nH]c4=O)O[C@@H]3COP(=O)(O)OCCOCCOCCOCCOCCOCCO)[C@H](O)C2O)c(=O)n1` (stereo not given in full): the growth in assay [1] is 44.6%; in assay [2] it was 47.1%; in assay [3], 86.3%; in [4], 56.6%; in [5] it was 30.3%; in assay [6], 56.1%. The growth was 2.12% (active) in assay [7], 25.6% in assay [8], 25.2% in assay [9] and 52.3% in assay [10].
`COc1ccc(/C=C(\c2cc(OC)c(OC)c(OC)c2)c2nnc(-c3cccs3)o2)cc1`: the growth in [1] is 103%; in [2], 90.7%; in assay [3] it was -10.5% (active); in assay [4] it was 52.3%; in assay [5], 55.7%; in assay [6], 81.7%. For the same compound, the growth is 64.6% in [7], 78.1% in assay [8], 92.8% in assay [9] and 69.7% in [10].
